Screening results (PubChem BioAssay)
Rab9 prom act – qHTS Assay for Rab9 Promoter Activators | Huh7 Rab9 promoter-luciferase reporter, luminescence, 24 h | Potency, µM (top dose mostly 9.22 µM), for inactives: at the highest dose activation, negative = inhibition, hits mostly activators | 2.8% of 320,000 active | AID 485297, 2010; also: % of control where 0% means no effect; nearly all actives have a fitted effect of over 60% in size
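Cells were plated at 1500 per well in reduced-serum medium with 10% FBS and left 2 h. Compound in DMSO was then added for 24 h at 37 °C. Reporter signal was read by luminescence after 10 min with luciferase detection reagent.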
NPC1 promoter act – qHTS Assay for NPC1 Promoter Activators. Huh7 NPC1 promoter luciferase reporter, 24 h. AID 485313, 2010. 2.4% of 320,000 active. Potency, µM (series often up to 9.22 µM), for inactives: at the top dose activation, hits mostly activators; also: % of control where 0% means no effect; nearly all actives have a fitted effect of over 60% in size
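Huh7 cells stably carrying NPC1 promoter–luciferase, plated in Opti-MEM with 10% FBS for 2 h, were exposed to compound in DMSO for 24 h at 37 °C; luciferase reagent was added for 10 min and luminescence read.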
SMN2 splice up – qHTS Assay for Enhancers of SMN2 Splice Variant Expression. HEK293 SMN2-luciferase splicing reporter, luminescence, 30-36 h. Potency, µM (doses to about 46.1 µM), without a hit: at the top dose activity change, positive = activation, actives largely listed as activators. 2.8% of 210,000 active. AID 1458, 2008; also: % of control where 0% means no effect; nearly all actives have a fitted effect of over 55% in size
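HEK293 cells carry an SMN2 minigene-luciferase reporter in which exon 7 inclusion puts luciferase in frame. Cells were seeded at 2000 cells/well, attached for 10-12 hours, then exposed to compounds for 30-36 hours at 37C before ONE-Glo luminescence.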
Luc counter – Counterscreen for Luciferase (Kinase-Glo TM) Inhibition | Potency, µM (series often up to 38.3 µM), without a hit: at the top dose activity change, negative = inhibition, actives largely listed as inhibitors | 0.28% of 200,000 active | AID 1379, 2008 | Kinase-Glo luciferase, ATP luminescence, 8 min | Luciferin 4-monooxygenase (Photuris pensylvanica), Q27757; also: % is scaled to controls: 0 for no effect and ±100 for the full control effect; nearly all actives have a fitted effect of over 60% in size
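Kinase-Glo luciferase light output from ATP and luciferin was measured with 10 uM ATP, within the enzyme's linear range. Buffer: 50 mM imidazole pH 7.2, 50 mM KCl, 7 mM MgCl2, 0.01% Tween 20, 0.05% BSA; luminescence read after 8 min at ambient temperature.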
ELG1 genotoxic – qHTS screen for small molecules that induce genotoxicity in human embryonic kidney (HEK293T) cells expressing luciferase-tagged ELG1. Potency, µM (doses to about 46 µM), for the others: top-dose activity change, positive = activation, hits mostly activators. HEK293T ELG1-luciferase reporter, luminescence, 16 h. AID 504466, 2011. 1.3% of 330,000 active; also: % of control where 0% means no effect; nearly all actives have a fitted effect of over 60% in size
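HEK293T cells expressing luciferase-tagged ELG1 were exposed to compound or DMSO vehicle for 16 hr at 37 °C and 5% CO2. Luciferase activity was then measured with ONE-Glo after 30 min at room temperature.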
FLuc modulator – qHTS profiling assay for firefly luciferase inhibitor/activator using purifed enzyme and Km concentrations of substrates (counterscreen for miR-21 project); Luciferin 4-monooxygenase (Photinus pyralis), P08659; purified FLuc, Km substrates, luminescence inhibition; Potency, µM (titrated, usually from 57.5 µM), for inactives: at the highest dose activity change, negative = inhibition, usual class: inhibitors; 6.9% of 360,000 active;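 also: plate controls were vehicle for no effect and reference inhibitor for full effect; nearly all actives have a fitted effect of over 55% in size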
Target sequence (P08659 whole entry, looked up): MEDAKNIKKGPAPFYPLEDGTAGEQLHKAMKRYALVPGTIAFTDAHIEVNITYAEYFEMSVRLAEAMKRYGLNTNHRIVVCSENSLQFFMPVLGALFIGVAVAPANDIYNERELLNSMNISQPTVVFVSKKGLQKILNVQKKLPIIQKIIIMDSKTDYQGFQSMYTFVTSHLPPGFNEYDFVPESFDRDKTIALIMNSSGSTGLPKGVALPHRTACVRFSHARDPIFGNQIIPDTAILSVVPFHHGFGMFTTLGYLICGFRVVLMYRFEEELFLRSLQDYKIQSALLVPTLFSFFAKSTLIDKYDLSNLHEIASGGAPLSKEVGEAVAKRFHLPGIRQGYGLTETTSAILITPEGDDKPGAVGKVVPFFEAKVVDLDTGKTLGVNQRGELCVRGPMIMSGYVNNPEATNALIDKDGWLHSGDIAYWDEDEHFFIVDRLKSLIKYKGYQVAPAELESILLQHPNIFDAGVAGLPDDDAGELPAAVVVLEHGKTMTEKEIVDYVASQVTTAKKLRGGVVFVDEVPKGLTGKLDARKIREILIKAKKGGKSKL
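Purified P. pyralis luciferase, 10 nM final, with Km-level 10 uM D-luciferin and 10 uM ATP in 50 mM Tris acetate pH 7.5, 10 mM Mg acetate, 0.01% Tween-20, 0.05% BSA; 6-point qHTS titration about 60 µM downward; luminescence read.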
* = called active by the depositor; ? = inconclusive; nt = not tested or not shown; [ ] = remark or other dose. Shown are actives, neighbours in structure and some others; about 7.4% of the full set was active somewhere. Calls follow the shape of the dose curve; as a rule, active = well fitted curve in the direction sought with a large enough effect; inconclusive = small, poorly fitted or top-dose-only effect, or another doubt; inactive = no such curve, though single readings can be large; an effect the other way counts as inactive or inconclusive. Potency is read from the fitted curve at half-maximal effect.

SMILES	Rab9 prom act	NPC1 promoter act	SMN2 splice up	Luc counter	ELG1 genotoxic	FLuc modulator
CC(=O)Nc1ccc(NC(=O)c2ccccc2F)cc1	-6%[1.84 µM]	16%	?	-2%	?	?
COc1ccc(/C=C/C(=O)O)cc1	nt	nt	nt	-2%[39.9 µM]	-1%	nt
Cc1cc(C(=O)CSc2ccccc2)cc(C)c1O	0%	?	nt	nt	?	19µM*
O=C(CCc1nnc2n(Cc3ccccc3Cl)c(=O)c3ccccc3n12)Nc1ccc(F)cc1	nt	nt	2%	nt	nt	-1%
CCOc1ccc(Cl)cc1CN1CCOCC1	0%	-4%	-19%	-3%	-1%	5%
COc1ccc(S(=O)(=O)Nc2cc(C)ccn2)cc1	-1%	-7%	17%	1%	0%	6%
COc1ccc(/C=C/C(=O)Nc2cccc(N3CCOCC3)c2)cc1OC	3%	4%	11%	0%	-5%	27µM*
CCC(C)c1ccc(NC(=O)c2[nH]c(C)c(C(C)=O)c2C)cc1 (configuration not stated)	15%	25%	nt	nt	7%	19µM*
COc1ccc2c(c1)O[C@@H](c1cccc(C(F)(F)F)c1)[C@H](OC(=O)NCc1ccc3c(c1)OCO3)C2=O	nt	nt	-5%	0%	nt	nt
O=C(Nc1ccc(N2CCOCC2)cc1)c1nc2ccccc2s1	0.1µM*	0.1µM*	nt	nt	?	0.24µM*
Cn1c(/C=C/c2ccc(Br)cc2)nc2ccccc2c1=O	?	3.5µM*	nt	nt	?	?
COc1ccc(-c2[nH]ncc2CN2CCCO2)cc1F	2%	-4%	nt	2%	3%	0%
O=S(=O)(CCc1nc2ccccc2[nH]1)c1ccc(Cl)cc1	-2%	1%	-12%	-3%	0%	-12%
CCOC(=O)c1cccc(NC(=O)c2cc3sccc3n2C)c1	0.89µM*	0.35µM*	14µM*	-1%	?	24µM*
Cc1ccc(-n2cc(CNC(C)c3cnn(C)c3)c(-c3ccc(F)cc3)n2)cc1 (configuration not stated)	-7%	-1%	-11%	-1%	-11%	?
COc1ccc(C(=O)CN2C(=O)c3ccccc3C2=O)cc1	27%	?	nt	nt	10%	17µM*
Cn1cccc1C(=O)NCCc1ccccc1	0.5µM*	0.4µM*	nt	nt	2.3µM*	4.8µM*
CCOC(=O)c1c(C)c(C(=O)NCc2cccnc2)c(C)n1C	4%	1%	-11%	-3%	-5%	0%
Cc1cc(C(=O)NN=C2CCCCC2)c2ccccc2n1	-6%	-1%	-14%	6%	-1%	4%
O=C(Nc1cccc(C(F)(F)F)c1)c1cc(-c2ccc(F)cc2)on1	-3%	-1%	11%	-3%	?	?
Cc1ccc(S(=O)(=O)N2CCOCC2)cc1NC(=O)COC(=O)CCOc1ccc(C(C)(C)C)cc1	-9%	0%	nt	nt	4%	3.8µM*
CC(C)Oc1ccc(C(=O)NC(=S)Nc2ccc(Cl)c(C(=O)O)c2)cc1	?	?	nt	nt	?	17µM*
CC1Cc2cc(S(=O)(=O)CCC(=O)Nc3ccc(Cl)cc3F)ccc2N1C(=O)C1CC1 (configuration not stated)	nt	nt	nt	nt	nt	-12%
COC(=O)CN1C(=O)C(C)(C)c2cc(S(=O)(=O)Nc3ccc(C(C)C)cc3)ccc21	nt	nt	nt	nt	nt	-2%
CN(C)S(=O)(=O)c1cccc(NC(=O)COC(=O)CCOc2ccccc2)c1	7%	-7%	-12%	-1%	6%	-19%
CCCS(=O)(=O)NCCc1sc2nc(-c3ccc(Cl)cc3)nn2c1C	nt	nt	nt	nt	nt	-18%
CCOC(=O)CNC(=O)CSc1nnc(SCC(=O)NCC(=O)OCC)s1	3%	2%	-32%	-5%	5%	-3%
